Assay [1] is described as follows: small molecules captured by biotinylated probe aFSTL3 – biochemical, small-molecule microarray, fluorescence 635/667, stem cell growth factor project, primary screen (AID 1064).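 Further: measures binding of the biotinylated anti-FSTL3 antibody to printed compounds.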 To be noted: higher = more signal.
Assay [2] in a line: binders from COS7 lysate, DM2A8 probe, primary screen, torsin A project, cell lysate, small-molecule microarray, fluorescence 635/667 (AID 1065). Particulars: higher = more signal, COS7 lysate expressing mutant human TOR1A.
Assay [3] in a line: small molecules captured by biotinylated probe aFGF2 – biochemical, small-molecule microarray, fluorescence 635/667, stem cell growth factor project, primary screen (AID 1067).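 Further: measures binding of biotinylated aFGF2 protein to printed compounds on slides; z-score merges feature fluorescence and signal-to-noise across triplicate slides.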 To be noted: higher = more signal.
Assay [4] is described as follows: small molecules captured by biotinylated probe aFGF10 – biochemical, small-molecule microarray, fluorescence 635/667, stem cell growth factor project, primary screen (AID 1071).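 Further: score merges 667 nm spot intensity and signal to noise from triplicate slides.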 To be noted: higher = more signal.
Assay [5] deals with Neurogenic locus notch homolog protein 2 (Homo sapiens) (UniProt Q04721). The experiment in a line: small molecules binding Notch2 protein – biochemical, small-molecule microarray, 635 nm fluorescence, stem cell growth factors, primary screen (AID 1073). To be noted: higher = more signal.
The target of assay [6] is Pro-neuregulin-1, membrane-bound isoform (Homo sapiens) (UniProt Q02297). The assay can be described thus: small molecules binding neuregulin-1 protein – biochemical, small-molecule microarray, fluorescence 635/667, psychiatric disease protein project, primary screen (AID 1075).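 Further: score combines 667 nm spot fluorescence with signal to noise.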 Particulars: NRG1 binding, 635 nm fluorescence, higher = more signal.
Assay [7] relates to Neuregulin-1 EGF-like domain. The experiment in a line: small molecules binding NRG1 EGF domain – biochemical, small-molecule microarray, 635 nm fluorescence, primary screen (AID 1081).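 Further: binding of the protein to compounds printed on small-molecule microarray slides.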 Particulars: higher = more signal.
Assay [8] in a line: FRG1 expression reporter modulators in myotubes – cell-based, C2C12 myotubes, firefly/Renilla luciferase, luminescence, FRG1 inhibition for FSHD, primary screen (AID 1084). Particulars: FRG1 promoter luciferase, higher = more signal, called active from +8 up or from −8 down.
Assay [9] in a line: small molecules captured by biotinylated probe aFST – biochemical, small-molecule microarray, fluorescence 635/667, stem cell growth factor project, primary screen (AID 1086).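 Further: score merges 667 nm fluorescence with signal-to-noise of each printed compound spot.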 Particulars: higher = more signal.
Assay [10] can be described thus: binders of probe aHhip on microarray, primary screen, stem cell growth factor project, biochemical, small-molecule microarray, fluorescence 635/667 (AID 1087).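 Further: score merges spot fluorescence at 667nm with spot signal to noise ratio.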 To be noted: higher = more signal.
In assay [11] the test system is PRMT1 (protein arginine N-methyltransferase 1). The assay can be described thus: small molecules binding arginine methyltransferase PRMT1 – biochemical, small-molecule microarray, 635 nm fluorescence, primary screen (AID 1088).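 Further: binding of Prmt1 protein to compounds spotted on small-molecule microarray slides.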 To be noted: higher = more signal.
A short description of assay [12]: growth effects on S. cerevisiae YJM789 – YJM789 clinical isolate, OD600, 24 h, basal, primary screen (AID 1089).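 Further: growth of clinical yeast isolate S. cerevisiae YJM 789 seeded 1000 cells per well; test concentration not given here.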 Particulars: higher = more signal, called active from +8 up or from −8 down.
Assay [13] can be described thus: S. pombe growth modifiers, basal conditions – strain 972, OD600, 24 h, no modulator, primary screen (AID 1090).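 Further: basal condition with compound alone and no growth modifier present; test concentration not given here.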 To be noted: S. pombe 972 growth, higher = more signal, called active from +8 up or from −8 down.
Assay [14] can be described thus: budding yeast growth modifiers under rapamycin – strain BY4716, OD600, 96 h, primary screen (AID 1091). Further: test concentration not given here. To be noted: S. cerevisiae BY4716 + rapamycin, higher = more signal, called active from +8 up or from −8 down.
In assay [15] the target is Torsin-1A-interacting protein 2 (Homo sapiens) (UniProt Q8NFQ8). The assay can be described thus: small molecules binding lysate-expressed LULL1 – cell lysate, human LULL1 lysate, 635/667 nm fluorescence, primary screen (AID 1092).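 Further: probe is lysate of COS7 cells overexpressing human LULL1; score merges per-feature 667 nm fluorescence with signal-to-noise.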 Particulars: small-molecule microarray, hLULL1 lysate binding, 635 nm fluorescence; higher = more signal.
Assay [16] is described as follows: optical density change of DRC41 E. coli – strain DRC41, OD650, 24 h, E. coli filamentation project, primary screen (AID 1093).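 Further: MC1000 strain lacking acrAB efflux and sulA so SOS filamentation is blocked; test concentration not given here.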 To be noted: E. coli DRC41 growth, higher = more signal, called active from +8 up or from −8 down.
Assay [17] in a line: probe aLefty2 binding to arrayed compounds – biochemical, biotinylated probe, 635/667 nm fluorescence, primary screen (AID 1094).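 Further: score merges spot fluorescence near 667 nm with spot signal-to-noise ratio.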 Particulars: small-molecule microarray, higher = more signal.
Assay [18] has as its system Noggin (protein binding on small-molecule microarray). The assay can be described thus: small molecules binding Noggin protein – biochemical, 635/667 nm fluorescence, primary screen (AID 1095).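 Further: score merges 667 nm feature fluorescence with signal to noise over triplicate slides.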 To be noted: 635 nm fluorescence, higher = more signal.
For assay [19], the target named is Neurogenic locus notch homolog protein 3 (Homo sapiens) (UniProt Q9UM47). The assay can be described thus: small molecules binding NOTCH3 protein – biochemical, 635/667 nm fluorescence, primary screen (AID 1096). To be noted: small-molecule microarray, 635 nm fluorescence, higher = more signal.
Assay [20] can be described thus: probe aEGFR binding to arrayed compounds – biochemical, biotinylated probe, 635/667 nm fluorescence, primary screen (AID 1097).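 Further: probe is a biotinylated anti-EGFR antibody binding compounds printed on slides; score combines fluorescence near 667 nm and signal to noise of each spot.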 Particulars: small-molecule microarray, higher = more signal.

Calls of active or inactive are those of the source.

Data on five compounds can be found in PubChem BioAssay.

Neurogenic locus notch homolog protein 3 (Homo sapiens), sequence (Q9UM47 whole entry, looked up): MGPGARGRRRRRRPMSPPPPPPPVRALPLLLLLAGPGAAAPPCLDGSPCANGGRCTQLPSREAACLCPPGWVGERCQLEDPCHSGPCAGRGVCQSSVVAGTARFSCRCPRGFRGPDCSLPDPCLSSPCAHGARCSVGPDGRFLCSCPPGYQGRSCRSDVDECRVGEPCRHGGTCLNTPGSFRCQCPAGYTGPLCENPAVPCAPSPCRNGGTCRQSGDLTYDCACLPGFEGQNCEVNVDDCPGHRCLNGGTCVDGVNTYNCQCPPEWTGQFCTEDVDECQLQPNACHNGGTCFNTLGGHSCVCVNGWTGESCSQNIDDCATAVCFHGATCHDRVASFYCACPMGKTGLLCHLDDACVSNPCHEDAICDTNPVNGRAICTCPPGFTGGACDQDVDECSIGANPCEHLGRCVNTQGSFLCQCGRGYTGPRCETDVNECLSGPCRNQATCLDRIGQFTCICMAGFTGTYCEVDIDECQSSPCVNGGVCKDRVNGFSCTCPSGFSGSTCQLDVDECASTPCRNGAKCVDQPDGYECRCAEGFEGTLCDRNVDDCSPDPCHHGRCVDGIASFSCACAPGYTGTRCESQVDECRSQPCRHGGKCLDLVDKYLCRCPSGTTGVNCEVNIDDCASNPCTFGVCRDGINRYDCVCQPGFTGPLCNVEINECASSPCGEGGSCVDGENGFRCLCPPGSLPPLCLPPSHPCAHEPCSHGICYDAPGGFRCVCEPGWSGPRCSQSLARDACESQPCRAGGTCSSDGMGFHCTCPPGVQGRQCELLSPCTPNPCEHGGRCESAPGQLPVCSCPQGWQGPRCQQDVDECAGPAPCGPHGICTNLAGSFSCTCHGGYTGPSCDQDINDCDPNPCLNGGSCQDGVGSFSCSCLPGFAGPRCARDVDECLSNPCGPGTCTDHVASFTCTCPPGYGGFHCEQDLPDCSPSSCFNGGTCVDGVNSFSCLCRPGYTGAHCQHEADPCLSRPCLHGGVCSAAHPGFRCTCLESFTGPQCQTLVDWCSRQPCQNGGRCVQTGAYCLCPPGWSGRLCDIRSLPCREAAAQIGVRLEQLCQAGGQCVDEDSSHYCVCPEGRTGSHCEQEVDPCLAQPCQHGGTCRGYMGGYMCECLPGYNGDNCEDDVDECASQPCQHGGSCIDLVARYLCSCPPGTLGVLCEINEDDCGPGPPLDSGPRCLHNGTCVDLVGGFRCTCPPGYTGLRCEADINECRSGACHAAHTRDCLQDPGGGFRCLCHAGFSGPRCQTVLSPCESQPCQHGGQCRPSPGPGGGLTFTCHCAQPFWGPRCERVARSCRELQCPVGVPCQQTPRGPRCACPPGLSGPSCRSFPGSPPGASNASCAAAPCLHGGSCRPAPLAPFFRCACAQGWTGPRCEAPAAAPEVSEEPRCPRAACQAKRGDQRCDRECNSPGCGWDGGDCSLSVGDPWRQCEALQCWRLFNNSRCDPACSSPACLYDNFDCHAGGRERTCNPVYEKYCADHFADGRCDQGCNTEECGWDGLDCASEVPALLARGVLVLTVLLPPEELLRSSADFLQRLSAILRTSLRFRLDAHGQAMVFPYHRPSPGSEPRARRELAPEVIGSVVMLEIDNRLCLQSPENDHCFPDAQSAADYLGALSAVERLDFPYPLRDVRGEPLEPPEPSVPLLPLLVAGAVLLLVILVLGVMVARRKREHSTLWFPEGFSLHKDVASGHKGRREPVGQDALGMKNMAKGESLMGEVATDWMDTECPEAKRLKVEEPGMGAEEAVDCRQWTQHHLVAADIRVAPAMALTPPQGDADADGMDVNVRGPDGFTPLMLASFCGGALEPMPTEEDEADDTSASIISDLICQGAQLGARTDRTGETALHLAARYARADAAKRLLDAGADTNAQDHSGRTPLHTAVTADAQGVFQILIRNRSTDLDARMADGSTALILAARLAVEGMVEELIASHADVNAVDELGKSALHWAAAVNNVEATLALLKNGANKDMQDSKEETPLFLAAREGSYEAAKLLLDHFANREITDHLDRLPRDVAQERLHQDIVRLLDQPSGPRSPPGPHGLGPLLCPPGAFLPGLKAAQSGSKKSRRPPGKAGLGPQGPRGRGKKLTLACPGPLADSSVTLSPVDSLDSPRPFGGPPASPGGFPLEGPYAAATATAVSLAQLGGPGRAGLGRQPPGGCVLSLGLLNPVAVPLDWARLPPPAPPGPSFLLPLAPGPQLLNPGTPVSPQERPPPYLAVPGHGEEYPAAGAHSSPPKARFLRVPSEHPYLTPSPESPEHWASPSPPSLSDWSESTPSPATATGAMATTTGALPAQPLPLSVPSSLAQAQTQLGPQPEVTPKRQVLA
Neurogenic locus notch homolog protein 2 (Homo sapiens), sequence (Q04721 whole entry, looked up, canonical isoform): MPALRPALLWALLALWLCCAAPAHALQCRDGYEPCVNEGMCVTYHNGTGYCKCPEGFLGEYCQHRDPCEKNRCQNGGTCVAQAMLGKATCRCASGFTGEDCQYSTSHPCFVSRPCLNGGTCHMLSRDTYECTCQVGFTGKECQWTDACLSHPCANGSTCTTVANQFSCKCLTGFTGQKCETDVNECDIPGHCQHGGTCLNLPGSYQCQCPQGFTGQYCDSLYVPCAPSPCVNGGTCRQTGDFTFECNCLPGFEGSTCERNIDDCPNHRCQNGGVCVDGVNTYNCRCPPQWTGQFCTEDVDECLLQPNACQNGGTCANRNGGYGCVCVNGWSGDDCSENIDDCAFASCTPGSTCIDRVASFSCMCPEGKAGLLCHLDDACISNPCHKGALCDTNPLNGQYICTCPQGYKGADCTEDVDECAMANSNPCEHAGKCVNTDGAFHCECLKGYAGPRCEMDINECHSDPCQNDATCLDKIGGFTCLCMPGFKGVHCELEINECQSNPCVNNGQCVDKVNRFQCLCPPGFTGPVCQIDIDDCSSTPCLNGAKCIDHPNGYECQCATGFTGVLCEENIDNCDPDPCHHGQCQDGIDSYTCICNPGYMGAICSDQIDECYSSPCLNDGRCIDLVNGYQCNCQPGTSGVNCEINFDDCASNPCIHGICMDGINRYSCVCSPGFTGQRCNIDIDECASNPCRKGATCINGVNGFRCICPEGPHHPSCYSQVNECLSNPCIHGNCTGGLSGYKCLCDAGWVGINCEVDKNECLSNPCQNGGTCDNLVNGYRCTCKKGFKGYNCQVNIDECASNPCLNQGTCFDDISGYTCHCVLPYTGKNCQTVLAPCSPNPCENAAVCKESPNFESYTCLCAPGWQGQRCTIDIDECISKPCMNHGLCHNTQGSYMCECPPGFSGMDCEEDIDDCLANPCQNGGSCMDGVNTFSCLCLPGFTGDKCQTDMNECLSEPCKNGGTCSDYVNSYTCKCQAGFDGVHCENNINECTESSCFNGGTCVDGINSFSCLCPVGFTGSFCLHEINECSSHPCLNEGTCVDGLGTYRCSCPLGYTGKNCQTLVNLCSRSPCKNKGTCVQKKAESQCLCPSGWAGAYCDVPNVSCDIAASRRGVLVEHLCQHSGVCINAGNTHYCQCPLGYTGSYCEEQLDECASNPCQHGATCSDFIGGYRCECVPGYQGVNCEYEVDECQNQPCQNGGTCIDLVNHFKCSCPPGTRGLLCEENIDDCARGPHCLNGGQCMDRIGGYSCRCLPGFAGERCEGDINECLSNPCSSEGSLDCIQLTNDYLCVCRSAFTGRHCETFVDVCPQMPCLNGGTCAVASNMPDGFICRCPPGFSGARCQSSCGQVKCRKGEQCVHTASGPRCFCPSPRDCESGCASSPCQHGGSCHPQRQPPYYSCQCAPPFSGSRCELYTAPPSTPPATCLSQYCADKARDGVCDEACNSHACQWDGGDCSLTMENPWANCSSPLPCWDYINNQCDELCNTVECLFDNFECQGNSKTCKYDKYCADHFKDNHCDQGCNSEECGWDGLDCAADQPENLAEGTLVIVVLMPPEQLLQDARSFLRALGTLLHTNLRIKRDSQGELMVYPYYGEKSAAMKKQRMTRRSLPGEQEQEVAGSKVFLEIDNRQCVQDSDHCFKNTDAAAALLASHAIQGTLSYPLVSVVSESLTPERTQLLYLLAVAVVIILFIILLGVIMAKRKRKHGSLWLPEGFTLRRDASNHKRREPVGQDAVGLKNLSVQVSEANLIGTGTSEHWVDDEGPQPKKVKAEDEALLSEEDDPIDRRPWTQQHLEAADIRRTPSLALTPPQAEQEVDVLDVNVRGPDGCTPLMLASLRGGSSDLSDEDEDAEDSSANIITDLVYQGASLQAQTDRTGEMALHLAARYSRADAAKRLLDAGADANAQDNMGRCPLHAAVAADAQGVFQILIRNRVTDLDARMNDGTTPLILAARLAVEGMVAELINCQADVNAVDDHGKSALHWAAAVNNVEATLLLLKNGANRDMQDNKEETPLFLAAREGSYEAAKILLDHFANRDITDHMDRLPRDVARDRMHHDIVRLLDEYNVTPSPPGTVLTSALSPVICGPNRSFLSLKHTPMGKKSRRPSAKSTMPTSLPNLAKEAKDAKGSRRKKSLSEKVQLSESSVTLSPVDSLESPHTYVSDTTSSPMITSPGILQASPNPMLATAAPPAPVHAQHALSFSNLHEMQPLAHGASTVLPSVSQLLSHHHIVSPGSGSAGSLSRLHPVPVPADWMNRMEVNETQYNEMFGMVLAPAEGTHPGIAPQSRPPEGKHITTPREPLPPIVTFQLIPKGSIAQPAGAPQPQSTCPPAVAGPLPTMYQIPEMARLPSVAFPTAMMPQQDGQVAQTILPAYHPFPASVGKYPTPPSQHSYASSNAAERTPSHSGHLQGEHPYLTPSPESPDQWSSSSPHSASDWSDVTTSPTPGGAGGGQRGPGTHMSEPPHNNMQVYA

Regarding `CCCC=C(CCC)[C@@H](NC(=O)OCC(C)C)c1ccc(C(=O)OC)cc1`, the composite z-score in assay [1] was -0.443; in [2], 0.477; in assay [3] it was -0.0596; in [4], 0.161; in assay [5], 0.638; in assay [6], 0.224. Also, the composite z-score in [7] came to 0.362; in assay [9], 0.107; in assay [10], 2.35; in assay [11], 0.586; in assay [15], 0.893; in assay [17], 0.0506. The values for the composite z-score in [18], in [19] and in assay [20] were 0.421, 0.621 and -0.123, respectively. Besides, the z-score in assay [8] was -0.705 (inactive); in assay [12], -0.245 (inactive); in assay [13], 0.354 (inactive); in [14], -0.894 (inactive); in assay [16], 0.0664 (inactive).
`C=CCOC(=O)[C@H]1[C@@H]2C(=O)O[C@@H](c3ccccc3)[C@@H](c3ccccc3)N2[C@@H](c2ccc(OCCOC(=O)[C@@H]3C[C@@H]4C(=O)N[C@@H](CCCC[N+](C)(C)C)C(=O)N4[C@@H]3c3ccc(O)cc3)cc2)[C@]12C(=O)Nc1ccc(I)cc12`: the composite z-score in [1] was -0.291; in assay [2], 0.857; in [3] it was 0.0559; in [4], 0.719; in [5] it was 1.24; in assay [6], 1.44. Further, the composite z-score was 1.11 in assay [7]; 0.365 in assay [9]; -0.0088 in assay [10]; 1.53 in assay [11]; 2.44 in assay [15]; -0.09 in [17]. Besides, the composite z-score in assay [18] is 1.31; in assay [19] it was 1.14; in [20] it was 0.06. Further, the z-score in assay [8] was 0.687 (inactive); in assay [12] it was 2.31 (inactive); in assay [13], -1.21 (inactive); in assay [14] it was 1.34 (inactive); in assay [16] it was -1.94 (inactive).
With `CCCCC(O)C1C=CC2C(=O)N(c3ccccc3)C(=O)C2N1Nc1ccc([N+](=O)[O-])cc1` (stereo not given), the composite z-score in assay [1] was 0.108; in assay [2] it was 0.0331; in assay [3], -0.0004; in assay [4], 0.531; in assay [5], 1.06; in assay [6] it was 1.58. Besides, the composite z-score in assay [7] is 1.35; in assay [9], 1.27; in assay [10], -0.154; in [11], 1.55; in assay [15], 3.68; in [17] it was -0.144. Besides, the composite z-score was 0.146 in assay [18], 1.11 in [19] and -0.0828 in [20]. Further, the z-score was 0.456 (inactive) in assay [8]; -0.676 (inactive) in assay [12]; 0.429 (inactive) in [13]; 0.154 (inactive) in assay [14]; 0.916 (inactive) in assay [16].
In the case of `O=C1C2C=CC(C(O)c3cccs3)N(Nc3ccc([N+](=O)[O-])cc3)C2C(=O)N1c1ccccc1` (stereo not given), the composite z-score in assay [1] was 0.102; in [2], -0.0628; in assay [3] it was 0.0543; in assay [4], 0.362; in assay [5], 1.19; in assay [6], 1.67. Further, the composite z-score is 1.23 in assay [7]; 0.611 in assay [9]; 0.154 in [10]; 0.32 in [11]; 2.98 in assay [15]; -0.0636 in assay [17]. Besides, the figures for the composite z-score in [18], in assay [19] and in [20] were -0.13, 0.788 and -0.0947, respectively. Also, the z-score was 1.05 (inactive) in [8]; -0.198 (inactive) in assay [12]; 1.14 (inactive) in assay [13]; 1.88 (inactive) in assay [14]; -0.0849 (inactive) in assay [16].
As to `COc1ccc([Si](C)(C)[C@@H]2[C@@H](CC(=O)N(CCO)Cc3ccccc3)O[C@]3(C(=O)N(Cc4ccc(I)cc4)c4ccccc43)[C@H]2C)cc1`, the composite z-score in assay [1] is 0.44; in [2], 1.2; in [3], -0.0403; in [4] it was 0.0554; in [5], 0.512; in assay [6], 0.136. Further, the composite z-score in [7] was 0.83; in assay [9] it was 0.621; in assay [10], 1; in [11] it was 1.55; in assay [15] it was -0.0159; in [17] it was 0.408. The composite z-score in assay [18] turned out to be 1.63; in [19] it was 1.12; in [20] it was 0.338. Further, the z-score in assay [8] was -2.04 (inactive); in assay [12], 0.383 (inactive); in assay [13] it was 1.53 (inactive); in assay [14], 2.57 (inactive); in assay [16], 1.26 (inactive).
